# “And” between values parts separate entries of the source, which are not always exact repeats. Equal values may be shown once. Inconclusive results are not listed. Entries that show only a call come without a potency. Where a structure was tested more than once in an assay, its records may differ in their call. The source made the active and inactive calls. Unless noted, calls come from the whole dose curve.
# Tests used:
# [1] = molecular target: Peroxisome proliferator-activated receptor delta (Homo sapiens) (UniProt Q03181); assay: qHTS assay to identify small molecule agonists of the peroxisome proliferator-activated receptor delta (PPARd) signaling pathway (AID 743212)
# How it was run: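 Quantitative high-throughput agonist screen in a HEK293H beta-lactamase reporter line under UAS control. Compounds in DMSO, at 37 C. Fluorescence read after 2 h with FRET substrate at room temperature.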
# [2] = qHTS assay to identify small molecule antagonists of the peroxisome proliferator-activated receptor delta (PPARd) signaling pathway - cell viability counter screen (AID 743213; active = well fitted curve in the direction sought with a large enough effect in the repeat runs; an effect the other way counts as inactive or inconclusive; note: nearly all actives have a fitted effect of over 50% in size)
# How it was run: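 Same-well viability: cells pre-incubated 5 h, dosed with compound plus 300 nM L165041, kept 17 h at 37 C, FRET substrate 2 h RT, then CellTiter-Glo 30 min RT and luminescence.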
# [3] = molecular target: Peroxisome proliferator-activated receptor delta (Homo sapiens) (UniProt Q03181); assay: qHTS assay to identify small molecule antagonists of the peroxisome proliferator-activated receptor delta (PPARd) signaling pathway (AID 743215; active = well fitted inhibition curve with a large enough effect in the signal ratio in the repeat runs, not every such curve was filed as active; the % refers to the signal ratio;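 note: cells stimulated with agonist L165041 at 300 nM final during compound exposure; series mostly up to about 62 µM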)
# How it was run: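 Antagonist-mode beta-lactamase reporter screen: HEK293H cells with UAS-bla under PPARd control, stimulated by 300 nM L165041 (final) alongside test compound for 17 h at 37 C, then FRET fluorescence after 2 h substrate incubation.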
# [4] = molecular target: Bile acid receptor (Homo sapiens) (UniProt Q96RI1); assay: qHTS assay to identify small molecule antagonists of the farnesoid-X-receptor (FXR) signaling pathway (AID 743217; active = well fitted inhibition curve with a large enough effect in the signal ratio in the repeat runs, not every such curve was filed as active; the % refers to the signal ratio)
# How it was run: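 Beta-lactamase reporter under UAS control in HEK 293T cells; compound exposure 16 h at 37 °C in the presence of chenodeoxycholic acid (50 uM final); signal from B/G FRET substrate after 2 h at room temperature.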
# [5] = qHTS assay to identify small molecule agonists of the farnesoid-X-receptor (FXR) signaling pathway - cell viability counter screen (AID 743218; active = well fitted curve in the direction sought with a large enough effect in the repeat runs; an effect the other way counts as inactive or inconclusive; note: nearly all actives have a fitted effect of over 45% in size)
# How it was run: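 In GeneBLAzer FXR-UAS-bla HEK 293T cells, compounds act for 16 h at 37 C. Cell viability is then scored in the reporter wells by CellTiter-Glo, 30 min at RT, luminescence.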
# [6] = molecular target: Bile acid receptor (Homo sapiens) (UniProt Q96RI1); assay: qHTS assay to identify small molecule agonists of the farnesoid-X-receptor (FXR) signaling pathway (AID 743220; active = well fitted activation curve with a large enough effect in the signal ratio in the repeat runs, not every such curve was filed as active; the % refers to the signal ratio)
# How it was run: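 Beta-lactamase reporter under UAS control in GeneBLAzer FXR HEK 293T cells (5000/well) measured with LiveBLAzer FRET substrate after 2 h at room temperature. Compound exposure lasted 16 h at 37C.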
# [7] = qHTS assay to identify small molecule antagonists of the farnesoid-X-receptor (FXR) signaling pathway - cell viability counter screen (AID 743221; active = well fitted cell-killing curve with a large enough effect in the repeat runs, not every such curve was filed as active; note: nearly all actives have a fitted effect of over 50% in size)
# How it was run: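 CellTiter-Glo, 30 min RT, luminescence; same wells as the LiveBLAzer FRET read. Cells: FXR-UAS-bla HEK 293T. Treatment: compound with chenodeoxycholic acid 50 uM final, 16 h at 37 C.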
# [8] = molecular target: Vitamin D3 receptor (Homo sapiens) (UniProt P11473); assay: qHTS assay to identify small molecule agonists of the vitamin D receptor (VDR) signaling pathway (AID 743222)
# How it was run: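 Agonist activity measured in VDR-bla reporter cells. Exposure 16 h, 37C, 5% CO2; detection by B/G FRET substrate, 2 h RT.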
# [9] = molecular target: Vitamin D3 receptor (Homo sapiens) (UniProt P11473); assay: qHTS assay to identify small molecule antagonists of the vitamin D receptor (VDR) signaling pathway (AID 743223; active = well fitted inhibition curve with a large enough effect in the signal ratio in the repeat runs, not every such curve was filed as active; the % refers to the signal ratio)
# How it was run: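 After VDR-bla cells are plated and left 4 h at 37C, DMSO-dissolved compounds and 3 nM (final) calcitriol agonist are added. Incubation continues 16 h at 37C; FRET beta-lactamase substrate then develops 2 h at room temperature.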
# [10] = qHTS assay to identify small molecule agonists of the vitamin D receptor (VDR) signaling pathway - cell viability counter screen (AID 743224; active = well fitted curve in the direction sought with a large enough effect in the repeat runs; an effect the other way counts as inactive or inconclusive; note: series mostly up to about 63 µM; nearly all actives have a fitted effect of over 50% in size)
# How it was run: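 VDR-bla cell line, quantitative HTS format; 16 h compound incubation (37C, 5% CO2); ATP-based CellTiter-Glo luminescence measured in the reporter assay wells.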
# [11] = qHTS assay to identify small molecule antagonists of the vitamin D receptor (VDR) signaling pathway - cell viability counter screen (AID 743225; active = well fitted curve in the direction sought with a large enough effect in the repeat runs; an effect the other way counts as inactive or inconclusive; note: nearly all actives have a fitted effect of over 50% in size)
# How it was run: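 Cytotoxicity toward the VDR-bla HEK 293T line was scored by ATP-based CellTiter-Glo luminescence, read in the wells already used for the beta-lactamase readout after 16 h compound treatment under 3 nM 1-alpha,25-dihydroxyvitamin D3 stimulation.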
# [12] = qHTS assay to identify small molecule agonists of the NFkB signaling pathway (AID 1159509; active = well fitted curve in the direction sought with a large enough effect in the signal ratio in the repeat runs, not every such curve was filed as active; the % refers to the signal ratio; note: series mostly up to about 61 µM)
# How it was run: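 NFkB-bla ME-180 cells with a beta-lactamase reporter under an NF-kB response element were plated overnight, treated with compounds in DMSO for 5 hr at 37 C, then loaded with FRET substrate for 1.5 hr at room temperature.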
# [13] = qHTS assay to identify small molecule agonists of the endoplasmic reticulum stress response signaling pathway (AID 1159516; active = well fitted activation curve with a large enough effect in the signal ratio in the repeat runs, not every such curve was filed as active; the % refers to the signal ratio)
# How it was run: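 ER stress element reporter (bla) in HeLa. 1,500 cells/well, overnight attachment; 5 hr compound; 2 hr RT substrate; dual-emission fluorescence.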
# [14] = qHTS assay to identify small molecule agonists of the endoplasmic reticulum stress response signaling pathway - cell viability counter screen (AID 1159517); note: nearly all actives have a fitted effect of over 50% in size; note: potency is the fitted concentration of half-maximal effect
# How it was run: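 Counter-screen wells were identical to the reporter wells. Cells were plated at 1,500 per well and dosed for 5 hr, then read for luminescence 30 min after CellTiter-Glo addition.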
# [15] = qHTS assay to identify small molecule antagonists of the retinoid-related orphan receptor gamma (ROR-gamma) signaling pathway - cell viability counter screen (AID 1159520; active = well fitted curve in the direction sought with a large enough effect in the repeat runs; an effect the other way counts as inactive or inconclusive; note: nearly all actives have a fitted effect of over 50% in size)
# How it was run: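 Tet-on ROR gamma CHO cells were given compounds for 2 hr, then doxycycline hyclate at 1 uM final, and incubated 16 hr at 37 C. Viability was measured as ATP content by CellTiter-Glo luminescence.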
# [16] = molecular target: Nuclear receptor ROR-gamma (Homo sapiens) (UniProt P51449); assay: qHTS assay to identify small molecule antagonists of the retinoid-related orphan receptor gamma (ROR-gamma) signaling pathway (AID 1159521; active = well fitted curve in the direction sought with a large enough effect in the repeat runs; an effect the other way counts as inactive or inconclusive)
# How it was run: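 Readout: ONE-Glo luciferase luminescence, 30 min at room temperature. System: Tet-on RORγ CHO, RORE-LUC. Sequence: compound 2 h, doxycycline 1 uM final, 16 h at 37 C.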
# [17] = qHTS assay to identify small molecule agonists of the AP-1 signaling pathway - cell viability counter screen (AID 1159525); note: nearly all actives have a fitted effect of over 55% in size
# How it was run: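 AP-1-bla ME-180 cells in Opti-MEM with 0.5% dialyzed FBS, compound exposure 5 h at 37 C in 15-point titration. Viability read in the same wells as ATP content by CellTiter-Glo luminescence, normalised to tetra-n-octylammonium bromide and DMSO controls.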
# [18] = qHTS assay to identify small molecule agonists of the AP-1 signaling pathway (AID 1159526)
# [19] = molecular target: Retinoic acid receptor RXR-alpha (Homo sapiens) (UniProt P19793); assay: qHTS assay to identify small molecule agonists of the RXR signaling pathway (AID 1159527); note: nearly all actives have a fitted effect of over 35% in size; note: potency is the fitted concentration of half-maximal effect
# How it was run: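 Reporter activation is measured as beta-lactamase activity via FRET substrate cleavage (emission 460/530 nm) in HEK 293T cells expressing an RXR-alpha-driven bla construct, following 16 hr compound exposure at 37 C.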
# [20] = qHTS assay to identify small molecule agonists of the NFkB signaling pathway - cell viability counter screen (AID 1159515); note: series mostly up to about 61 µM; nearly all actives have a fitted effect of over 55% in size
# How it was run: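 Viability in NFkB-bla ME-180 cells was measured by CellTiter-Glo luminescence, 30 min room temperature, in wells already treated 5 hr with compounds and read for reporter FRET.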
# Peroxisome proliferator-activated receptor delta (Homo sapiens), sequence (Q03181 whole entry, looked up): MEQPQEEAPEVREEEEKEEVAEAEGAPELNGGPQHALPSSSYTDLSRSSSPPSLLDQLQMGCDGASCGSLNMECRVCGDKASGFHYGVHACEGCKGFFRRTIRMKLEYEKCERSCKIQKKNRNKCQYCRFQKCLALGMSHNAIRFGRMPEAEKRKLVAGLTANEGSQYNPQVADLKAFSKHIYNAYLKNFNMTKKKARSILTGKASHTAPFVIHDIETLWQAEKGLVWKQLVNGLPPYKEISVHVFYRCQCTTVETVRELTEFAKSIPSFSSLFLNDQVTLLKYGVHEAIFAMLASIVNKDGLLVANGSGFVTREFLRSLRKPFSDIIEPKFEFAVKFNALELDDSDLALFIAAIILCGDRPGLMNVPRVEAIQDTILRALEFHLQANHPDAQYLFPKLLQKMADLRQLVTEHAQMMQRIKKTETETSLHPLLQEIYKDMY
# Retinoic acid receptor RXR-alpha (Homo sapiens), sequence (P19793 whole entry, looked up): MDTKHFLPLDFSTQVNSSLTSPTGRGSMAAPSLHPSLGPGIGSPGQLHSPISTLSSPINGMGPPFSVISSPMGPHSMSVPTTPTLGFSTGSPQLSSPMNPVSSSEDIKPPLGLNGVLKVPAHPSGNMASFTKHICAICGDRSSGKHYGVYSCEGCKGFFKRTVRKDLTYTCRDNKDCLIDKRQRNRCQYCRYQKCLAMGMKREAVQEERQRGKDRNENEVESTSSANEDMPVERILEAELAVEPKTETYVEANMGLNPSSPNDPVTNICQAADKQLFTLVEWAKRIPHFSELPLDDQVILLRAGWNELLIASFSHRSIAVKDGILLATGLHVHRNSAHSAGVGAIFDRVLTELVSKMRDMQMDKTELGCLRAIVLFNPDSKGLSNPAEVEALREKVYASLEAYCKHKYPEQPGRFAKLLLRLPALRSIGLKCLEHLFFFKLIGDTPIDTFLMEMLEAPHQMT
# Vitamin D3 receptor (Homo sapiens), sequence (P11473 whole entry, looked up): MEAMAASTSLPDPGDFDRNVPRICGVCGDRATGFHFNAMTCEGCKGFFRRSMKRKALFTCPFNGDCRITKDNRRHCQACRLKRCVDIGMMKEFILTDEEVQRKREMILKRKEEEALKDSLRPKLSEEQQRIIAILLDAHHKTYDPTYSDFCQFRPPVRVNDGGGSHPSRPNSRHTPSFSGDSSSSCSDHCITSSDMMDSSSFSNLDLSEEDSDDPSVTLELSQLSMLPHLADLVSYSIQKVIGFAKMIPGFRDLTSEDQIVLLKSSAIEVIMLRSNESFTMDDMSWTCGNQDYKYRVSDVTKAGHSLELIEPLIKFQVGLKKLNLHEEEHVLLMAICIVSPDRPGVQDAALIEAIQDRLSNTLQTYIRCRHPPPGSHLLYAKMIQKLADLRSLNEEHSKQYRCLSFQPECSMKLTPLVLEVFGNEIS
# Bile acid receptor (Homo sapiens), sequence (Q96RI1 whole entry, looked up): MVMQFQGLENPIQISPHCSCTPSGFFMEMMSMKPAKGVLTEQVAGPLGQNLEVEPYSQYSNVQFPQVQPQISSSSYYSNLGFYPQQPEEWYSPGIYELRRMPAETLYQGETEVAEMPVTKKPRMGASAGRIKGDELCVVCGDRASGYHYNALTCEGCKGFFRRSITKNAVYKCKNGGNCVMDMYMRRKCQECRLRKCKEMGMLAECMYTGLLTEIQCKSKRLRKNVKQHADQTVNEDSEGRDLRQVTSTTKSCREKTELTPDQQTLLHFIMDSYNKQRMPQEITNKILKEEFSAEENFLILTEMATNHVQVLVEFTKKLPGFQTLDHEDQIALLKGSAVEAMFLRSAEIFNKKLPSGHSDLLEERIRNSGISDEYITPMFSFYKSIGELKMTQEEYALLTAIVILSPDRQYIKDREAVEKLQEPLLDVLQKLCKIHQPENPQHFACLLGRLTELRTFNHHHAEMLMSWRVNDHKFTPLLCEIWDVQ
Structure (SMILES),Potency [1],outcome [2],outcome [3],outcome [4],outcome [5],outcome [6],outcome [7],outcome [8],outcome [9],outcome [10],outcome [11],outcome [12],outcome [13],Potency [14],outcome [15],Potency [16],outcome [17],Potency [18],Potency [19],outcome [20]
CCNc1ccccc1,inactive,inactive,inactive,inactive,inactive,inactive,inactive,inactive,inactive,inactive,inactive,inactive,inactive,inactive,inactive,inactive,inactive,inactive,inactive,–
COc1ccc([N+](=O)[O-])cc1N,inactive,inactive,inactive,inactive,inactive,inactive,inactive,inactive,inactive,inactive,inactive,inactive,inactive,inactive,inactive,inactive,inactive,inactive,inactive,–
C[C@]12CC[C@@H]3c4ccc(O)cc4CC[C@H]3[C@@H]1C[C@@H](O)[C@@H]2O,inactive,inactive,inactive,–,inactive,–,inactive,inactive,inactive,inactive,inactive,inactive,inactive,inactive,inactive,inactive,inactive,inactive,inactive,–
CCCCCCCO,–,inactive,–,–,inactive,–,inactive,inactive,–,inactive,inactive,inactive,–,inactive,inactive,inactive,inactive,inactive,inactive,inactive
O=C(O)c1ccccc1C(=O)O,inactive,inactive,inactive,–,inactive,–,inactive,–,–,inactive,inactive,–,–,inactive,inactive,inactive,inactive,inactive,inactive,–
O=S(=O)(O)c1ccccc1,–,inactive,–,inactive,inactive,inactive,inactive,inactive,–,inactive,inactive,–,–,inactive,inactive,inactive,inactive,inactive,inactive,–
O=C(O)Cn1c(=O)n(Cc2ccc(Br)cc2F)c(=O)c2ccc(Cl)cc21,–,inactive,–,inactive,inactive,inactive,inactive,inactive,–,inactive,inactive,–,inactive,inactive,inactive,inactive,inactive,inactive,inactive,–
CC1(C)OC[C@@H]2O[C@@]3(C(=O)O)OC(C)(C)O[C@H]3[C@@H]2O1,–,inactive,–,–,inactive,–,inactive,inactive,–,inactive,inactive,–,–,inactive,–,inactive,inactive,inactive,21.9 µM (active) and inactive,inactive
Cc1ccc(S(=O)(=O)N=C=O)cc1,inactive,inactive,inactive,–,inactive,–,inactive,inactive,–,inactive,inactive,–,–,inactive,inactive,inactive,inactive,inactive,inactive,–
COC(=O)CCCC(=O)OC,inactive,inactive,inactive,inactive,inactive,inactive,inactive,inactive,–,inactive,inactive,–,–,inactive,inactive,inactive,inactive,inactive,inactive,inactive
N#Cc1ccccc1,inactive,inactive,inactive,inactive,inactive,inactive,inactive,inactive,–,inactive,inactive,–,inactive,inactive,inactive,inactive,inactive,inactive,inactive,inactive
O=C(O)c1ccc(S(=O)(=O)N(Cl)Cl)cc1,–,inactive,–,inactive,inactive,inactive,inactive,inactive,–,inactive,inactive,–,inactive,inactive,inactive,inactive,inactive,inactive,inactive,inactive
CCNC(=S)NCC,inactive,inactive,inactive,–,inactive,–,inactive,inactive,inactive,inactive,inactive,–,inactive,inactive,–,inactive,inactive,inactive,inactive,–
CC(C)CCCCCCCOC(=O)CCCCC(=O)OCCCCCCCC(C)C,inactive,inactive,inactive,inactive,inactive,inactive,inactive,inactive,–,inactive,inactive,–,–,inactive,inactive,inactive,inactive,inactive,inactive,–
NC(=S)NNC(N)=S,inactive,inactive,inactive,inactive,–,inactive,inactive,–,–,inactive,inactive,–,inactive,inactive,inactive,inactive,inactive,inactive,inactive,inactive
CCCOC(=O)c1ccccc1,inactive,inactive,inactive,–,inactive,–,inactive,inactive,–,inactive,inactive,–,–,inactive,inactive,inactive,inactive,inactive,inactive,–
CCCCCCCCCCN,inactive,inactive,inactive,–,inactive,–,inactive,–,–,inactive,inactive,–,inactive,inactive and 21.9 µM (active),–,inactive,inactive,inactive,inactive,inactive
Cc1ccc([N+](=O)[O-])cc1S(=O)(=O)O,inactive,inactive,inactive,–,inactive,–,inactive,inactive,inactive,inactive,inactive,–,inactive,inactive,–,inactive,inactive,inactive,inactive,–
Cc1ccc2ncccc2c1,inactive,inactive,inactive,–,inactive,–,inactive,–,–,inactive,inactive,–,inactive,inactive,–,inactive,inactive,inactive,inactive and 13.8 µM (active),inactive
CCCCCC(=O)O,inactive,inactive,inactive,–,inactive,–,inactive,inactive,inactive,inactive,inactive,–,inactive,inactive,–,inactive,inactive,inactive,inactive,–
C=CC[N+](C)(C)CC=C,inactive,inactive,inactive,–,inactive,–,inactive,inactive,inactive,inactive,inactive,–,inactive,inactive,inactive,inactive,inactive,inactive,inactive,inactive
